Tau FP inhib – qHTS for Inhibitors of Tau Fibril Formation, Fluorescence Polarization | K18 P301L tau heparin fibrillization, Alexa594 FP, 6 h | 0.39% of 280,000 active | Microtubule-associated protein tau (Homo sapiens), P10636 | Potency, µM (titrated, usually from 57.7 µM), for the others: at the highest dose activity, negative = inhibition, usual class: inhibitors; further: potency means the concentration at half of the fitted maximal effect; on the % scale 0 is the no-effect control and ±100 the full control effect; nearly all actives have a fitted effect of over 55% in size
Target sequence (P10636 561-689 P618L limits assumed): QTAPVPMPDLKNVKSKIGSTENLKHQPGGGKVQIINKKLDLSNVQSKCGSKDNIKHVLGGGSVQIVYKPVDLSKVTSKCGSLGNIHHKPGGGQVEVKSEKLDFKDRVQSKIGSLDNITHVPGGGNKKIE
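Recombinant K18 P301L […], labeled with Alexa 594 at 0.24 uM over 15 uM unlabeled; heparin inducer 20 uM final; 37 C, 6 hr; FP endpoint.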
Tau fibril ThT – qHTS for Inhibitors of Tau Fibril Formation, Thioflavin T Binding. Microtubule-associated protein tau (Homo sapiens), P10636. recombinant tau K18 P301L, heparin-induced fibrillization, ThT fluorescence. Potency, µM (titrated, usually from 57.4 µM), inactives show at the highest dose activity, negative = inhibition, actives largely listed as inhibitors. 2.1% of 270,000 active. AID 1460, 2008; further: potency means the concentration at half of the fitted maximal effect; on the % scale 0 is the no-effect control and ±100 the full control effect; nearly all actives have a fitted effect of over 55% in size
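Heparin-induced fibrillization of the P301L-mutant K18 repeat-domain fragment of human tau was followed by ThT binding in quantitative high-throughput format.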
Tau fluor counter – Counterscreen qHTS for Inhibitors of Tau Fibril Formation, Fluorescence Polarization | tau K18 P301L Alexa594 fluorescence, heparin fibrillization | Potency, µM (series often up to 57.7 µM), without a hit: top-dose activity change, negative = decrease | 0.93% of 280,000 active; further: potency means the concentration at half of the fitted maximal effect; on the % scale 0 is the no-effect control and ±100 the full control effect; nearly all actives have a fitted effect of over 55% in size
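Human K18 P301L tau (15 uM unlabeled plus 0.24 uM Alexa 594-labeled, final) in 100 mM sodium acetate pH 7 was mixed with compound and 20 uM heparin and incubated 6 hr at 37 C.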
HTT ATP protect – qHTS Multiplex Assay to Identify Dual Action Probes in a Cell Model of Huntington: Cytoprotection (ATP) | Potency, µM (doses to about 56.4 µM), for inactives: cytoprotection (ATP increase), hits mostly activators | PC12 HTT-Q103 induced, cytoprotection, ATP luminescence, 40 h | 0.14% of 230,000 active; further: potency means the concentration at half of the fitted maximal effect; % of control where 0% means no effect; nearly all actives have a fitted effect of over 45% in size
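Huntington model: PC12 line, ecdysone-inducible HTTQ103 exon1–GFP, tebufenozide 100 nM. Test articles in a dose series. Endpoint luminescence from cellular ATP.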
HTT aggregate – qHTS Multiplex Assay to Identify Dual Action Probes in a Cell Model of Huntington: Aggregate Formation (GFP); AID 1688, 2009; PC12 HttQ103-GFP aggregates, Acumen cytometry, 40 h; Potency, µM (titrated, usually from 46.1 µM), for inactives: at the top dose activity change, negative = inhibition, most hits filed as inhibitors; 1.1% of 220,000 active; further: potency means the concentration at half of the fitted maximal effect; on the % scale 0 is the no-effect control and ±100 the full control effect; nearly all actives have a fitted effect of over 60% in size
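PC12 cells stably carrying ecdysone-inducible HTT exon 1 Q103–GFP were induced with tebufenozide (100 nM final) and treated with library compounds in titration. GFP aggregates in lysates were counted by laser scanning cytometry.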
Tau TEM fibril – Transmission Electron Microscopy Assay for Inhibitors of Tau Fibrillization. shares compounds with Tau fibril ThT. 70% of 45 active. fibril grade (0 = clumped fibrils, 4 = only tiny pieces) (concentration not given with the values). recombinant tau K18 P301L fibrillization, TEM grading; stronger effect = higher value;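 active means compounds whose electron micrographs showed tau fibrils broken into shorter filaments or fragments, graded high on fibril breakup; inconclusive means micrographs gave an unclear fibril picture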
tau sediment – Sedimentation Assay for Inhibitors of Tau Fibrillization; inhibition, % at 100 µM; 50% of 110 active; shares compounds with Tau fibril ThT; recombinant tau K18 P301L (four-repeat tau fragment), sedimentation SDS-PAGE densitometry; in the data active means inhibition above about 40%; inconclusive means no clear call, values can overlap the other calls; inactive means below about 18%
Numbers without * were called inactive; ? = inconclusive; nt = not tested or not shown; [ ] = dose if it differs, or a comment. A selection: hits, their analogues and other compounds. The true share with any hit is near 3.7%. Unless noted, the call rests on the fitted dose curve; in most records, active means well fitted curve in the direction sought with a large enough effect; inconclusive means small, poorly fitted or top-dose-only effect, or another doubt; inactive means no such curve, though single readings can be large; an effect the other way counts as inactive or inconclusive.

SMILES	Tau FP inhib	Tau fibril ThT	Tau fluor counter	HTT ATP protect	HTT aggregate	others
COc1ccc(NC(=O)Nc2sc3nc4n(c(=O)c3c2C)CCC(C)CC4)cc1OC (stereo not given)	?	?	8.9µM*[quencher]	nt	nt
Cc1ccc(NCC(O)C(O)C(O)CO)cc1C (stereo not given)	-9%	-12%	-5%	15%[10 µM]	-14%
O=C(Nc1ccc(N2CCOCC2)cc1)c1ccncc1	2%	?	-8%	?	-4%
CNC(=O)c1nnsc1S(=O)(=O)c1ccc(Cl)cc1	-7%	-9%	0%	-140%	3.2µM*
CC(/C=N/NC(=O)c1ccncc1)=C\c1ccc(C(C)C)cc1	?	20µM*	-21%	-5%	0%
COc1ccc2[nH]c(=O)c(CNc3cccc(C)c3)cc2c1	6%	-8%	-2%	-7%	-1%	Tau TEM fibril=4*;tau sediment=85*
CCOc1ccc(C(=O)Nc2ccc(C(=O)OCc3cc(=O)n4c(C)csc4n3)cc2)cc1	-11%	18%	-16%	nt	nt
CN(C)c1ccc(N=Nc2ccccc2C(=O)OCC(=O)NCC2CCCCC2)cc1	?	1.8µM*	14%	5%[10 µM]	-1%
COc1ccc(N2CCN(CCCNC(=O)c3cnn(-c4ccc(F)cc4)c3-n3cccc3)CC2)cc1	13%	-16%	-10%	nt	nt
CCOC(=O)CCN1C(=O)[C@H]2[C@H]3[C@H](O)[C@H](O)C/C(=N/OCC(C)C)[C@@H]3CC[C@@H]2C1=O	-7%[11.6 µM]	-14%[11.5 µM]	-17%[11.6 µM]	1%[10 µM]	nt
O=C(O)c1ccc(Nc2nc(-c3cc4ccccc4oc3=O)cs2)cc1O	1%	7.9µM*	?	-30%	28%
CCCCN(CCCC)CCNC(=O)Cn1nc(CC)n2c(cc3sccc32)c1=O	2%	7%	0%	nt	nt
O=C(Nc1cccc(-c2nc3ccccc3o2)c1)c1cc([N+](=O)[O-])ccc1N1CCOCC1	?	-22%	?	nt	nt	tau sediment=17
Cc1ccc(-c2nc3c4ccccc4n(CC(=O)N4CCN(c5ccccc5F)CC4)c(=O)n3n2)cc1	-7%	0%	5%	nt	nt
Cn1c(=O)n(C)c2cc(NS(=O)(=O)c3ccc4c(c3)CCCC4)ccc21	3%	-10%	-21%	-12%[0.074 µM]	2.8µM*
CC(=O)Nc1nc(C)c(-c2csc(Nc3ccc(O)cc3)n2)s1	-12%	8.9µM*	14µM*[quencher]	-58%[10 µM]	?	Tau TEM fibril=0;tau sediment=?
NC(=S)NNc1cccc2cccnc12	7.9µM*	3.5µM*	?	-45%[10 µM]	-6%[9.22 µM]
CCCCCCOC(=O)C1(O)CC2OC1(C)n1c3ccccc3c3c4c(c5c6ccccc6n2c5c31)C(=O)NC4 (stereo not given)	1%	-6%	-16%	-43%	nt
CC1(C)CC(N2CCCC2)=CC(=[N+]2CCCCC2)C1	2%	3%	3%	nt	8.9µM*
COc1ccc(C(=O)Nc2ccc3nc(N4CCC(C)CC4)cc(C)c3c2)cc1	-7%	?	5µM*[quencher]	nt	nt
Cc1cccc(N2CCN(C(=O)CSCc3c(C)noc3C)CC2)c1C	2%	?	-3%	-14%[10 µM]	7.1µM*
O=C(N/N=C/c1cn(-c2ccccc2)nc1-c1ccccc1)c1ccco1	-15%	-25%	?	-6%[10 µM]	8%
Cc1ccc(Nc2nc(-c3sc(NC(=O)c4cccc(Cl)c4)nc3C)cs2)cc1	?	?	?	-14%	-30%
Oc1ccccc1CNc1cccc2cccnc12	?	6.3µM*	16µM*[quencher]	-17%[10 µM]	-18%[9.22 µM]	Tau TEM fibril=?;tau sediment=61*
O=C(Cn1c(=O)c(CNc2ccccc2)cc2cc3c(cc21)OCCO3)Nc1ccccc1Cl	?	8.9µM*	?	nt	nt	Tau TEM fibril=0;tau sediment=62*
SMILES	Tau FP inhib	Tau fibril ThT	Tau fluor counter	HTT ATP protect	HTT aggregate	others
NC(=S)N/N=C/c1ccc(-c2cc(Cl)cc(Cl)c2)o1	-2%	?	-27%	19%	1%
COc1ccc(Nc2cc(C(=O)NCc3ccccc3)c3ccccc3n2)c(OC)c1	?	?	7.9µM*[quencher]	nt	nt
O=C(O)CN1C(=O)/C(=C/c2ccc(-c3cccc(Cl)c3)o2)SC1=S	nt	nt	nt	nt	nt	tau sediment=14
O=S(=O)(c1ccc2c(c1)CCCN2)N1CCCC2CCCCC21 (stereo not given)	19%	-16%	?	-8%[10 µM]	8%[9.22 µM]
COc1ccc2sc(/C=C/c3ccccc3O)[n+](C)c2c1	12%	?	16µM*[fluorescent]	nt	5%
Clc1ccccc1/C=N/NC1=Nc2cccc3cccc1c23	3%	2µM*	-28%	nt	?
O=C1NC(=S)N/C1=C\C=C\c1ccccc1	-4%	nt	1%	-4%[10 µM]	-3%[9.22 µM]
Cc1ncc([N+](=O)[O-])n1Cc1ccccc1	2%	-12%	-15%	22%[10 µM]	-12%
CN(C)c1ccc(N2C(=O)CSC2=S)cc1	?	4.5µM*	?	7%[10 µM]	15%	tau sediment=11
Cc1ccc(NC(=O)CSc2nc(NS(=O)(=O)c3ccccc3)cc(=O)[nH]2)cc1	-16%	-18%	-21%	20%[10 µM]	9%
Cc1ccc(Nc2nc(-c3c(C)nc4ccccn34)cs2)cc1	?	11µM*	10µM*[quencher]	-84%	?
CCOC(=O)c1c(NC(=O)CSc2cn(CCNC(=O)c3ccc(OC)c(OC)c3)c3ccccc23)sc2c1CCC2	-9%	-15%	?	nt	nt
CCn1c(CSc2nccn2C)nc2cc(C(=O)O)ccc21	?	4µM*	-5%	-11%	9%	Tau TEM fibril=3*;tau sediment=56*
COc1ccc(OC)c(N)c1	-11%	?	?	-17%	6%
Cc1ncc(COP(=O)(O)O)c(C)c1O	nt	nt	nt	-14%[10 µM]	nt
CC(=O)Nc1nc(C)c(-c2csc(Nc3cccc([N+](=O)[O-])c3)n2)s1	?	?	?	-34%	-18%	tau sediment=13
COc1cc(/C=C/C(=O)c2ccc(NS(=O)(=O)c3ccc(C)cc3)cc2)ccc1OC(F)F	-8%	15%	10%	19%[10 µM]	6%

Source: PubChem (National Center for Advancing Translational Sciences (NCATS))
